Our source for the growth values is PubChem BioAssay (NCI).

Compounds without any hit were thinned out: in the full panel of roughly 83,000, 20% have a hit.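 96-well plates, one dose, 48 hours. Percent growth reported; active if below 10.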 Values without a mark were called inactive. Calls of active or inactive are those of the source.

Test systems include NCI-H23 lung; NCI-H226 lung; NCI-H322M lung; HOP-62 NSCLC; NCI-H460 lung; HOP-92 NSCLC; NCI-H522 lung; A549/ATCC NSCLC; 786-0 renal; COLO 205 colon; DU-145 prostate; K-562 leukemia; MALME-3M melanoma; MDA-MB-231 breast; RXF 393 renal; SF-268 CNS; SF-295 CNS; SF-539 CNS; UACC-257 melanoma; M14 melanoma.
Assay in all cases: NCI-60 one-dose screen, 48 h (100 = growth as untreated, 0 = no growth, -100 = all killed)
Details in all cases: 10 µM unless noted

`Cc1nc2cncc(C#Cc3cncc(C(=O)Nc4ccc(CN5CCN(C)CC5)c(C(F)(F)F)c4)c3)c2nc1C`: the growth in the test with NCI-H23 lung is 7.45% (active); in the test on NCI-H226 lung, -28.7% (active); in the test on NCI-H322M lung it was 8.94% (active); in the test with HOP-62 NSCLC it was -17.4% (active); in the test on NCI-H460 lung, 13.9%; in the test with HOP-92 NSCLC, -40.5% (active). Further, the growth with NCI-H522 lung was 10.2%; with A549/ATCC NSCLC, 31%; in the test with 786-0 renal, 29.6%; in the test with COLO 205 colon it was -12.3% (active); with DU-145 prostate it was 17.5%; in the test on K-562 leukemia, 7.52% (active). Further, the growth with MALME-3M melanoma is -38.8% (active); with MDA-MB-231 breast it was -49.4% (active); with RXF 393 renal, -26.2% (active); with SF-268 CNS it was 16.1%; in the test on SF-295 CNS, 20.5%; with SF-539 CNS it was -41.9% (active). For the same compound, the results for the growth in the test on UACC-257 melanoma and in the test on M14 melanoma were 14% and -24.8% (active), respectively.
Regarding `COc1cccc(-c2nc3sccn3c2-c2ccnc(NCCCNS(=O)(=O)c3ccc(F)cc3)c2)c1`, the growth in the test on NCI-H23 lung was 30.6%; in the test with NCI-H226 lung, 27.5%; with NCI-H322M lung, 69.9%; in the test with HOP-62 NSCLC it was 64.1%; in the test on NCI-H460 lung, 34.8%; with HOP-92 NSCLC it was 58.8%. For the same compound, the growth with NCI-H522 lung was 29.3%; with A549/ATCC NSCLC, 23.2%; with 786-0 renal, 56.8%; in the test on COLO 205 colon it was 33.1%; with DU-145 prostate, 34%; with K-562 leukemia it was 17.8%. Besides, the growth in the test on MALME-3M melanoma is 39.6%; in the test on MDA-MB-231 breast it was 57.4%; with RXF 393 renal, 63.2%; with SF-268 CNS, 41.2%; with SF-295 CNS, 18.6%; in the test with SF-539 CNS, 67.2%. Moreover, the growth is 35.6% with UACC-257 melanoma and 25.7% in the test with M14 melanoma.
Consider `C=C1CC2(OC1=O)C(=O)N(CCCN1C(=O)C3(CC(=C)C(=O)O3)c3ccccc31)c1ccccc12` (stereo unspecified), for which the growth was 57.6% with NCI-H23 lung; 78.7% in the test on NCI-H226 lung; 86.1% in the test on NCI-H322M lung; 98.2% in the test on HOP-62 NSCLC; 44.3% in the test with NCI-H460 lung; -27% (active) in the test on HOP-92 NSCLC. The growth in the test on NCI-H522 lung was -78% (active); with A549/ATCC NSCLC it was 83.1%; with 786-0 renal it was 20.1%; in the test on COLO 205 colon, -58.8% (active); in the test with DU-145 prostate it was 37.4%; with K-562 leukemia it was 5.21% (active). Also, the growth was -48.5% (active) in the test on MALME-3M melanoma; -29.2% (active) with MDA-MB-231 breast; -61.1% (active) with RXF 393 renal; 70.6% with SF-268 CNS; 82.1% in the test with SF-295 CNS; 9.24% (active) with SF-539 CNS. The growth in the test on UACC-257 melanoma is 30.4%; in the test with M14 melanoma, 19.1%.
Regarding `COc1cc2c(cc1OCCCCCn1c3ccccc3c3ccccc31)N=C[C@@H]1CCCN1C2=O`, the growth in the test on NCI-H23 lung was -25.5% (active); in the test with NCI-H226 lung, -91.8% (active); in the test on NCI-H322M lung, 16.2%; with HOP-62 NSCLC, -38.5% (active); in the test on NCI-H460 lung it was -84.3% (active); in the test with HOP-92 NSCLC it was -65.5% (active). Moreover, the growth in the test on NCI-H522 lung was -22.3% (active); with A549/ATCC NSCLC, -66.9% (active); with 786-0 renal, -92.9% (active); in the test with COLO 205 colon it was -85.9% (active); with DU-145 prostate, -53.3% (active); in the test with K-562 leukemia, -21.1% (active). Moreover, the growth with MALME-3M melanoma is -64.7% (active); in the test with MDA-MB-231 breast, -87.1% (active); in the test on RXF 393 renal, -80.7% (active); with SF-268 CNS it was -59.9% (active); in the test with SF-295 CNS, 11.7%; in the test on SF-539 CNS, -85.8% (active). Besides, the growth in the test on UACC-257 melanoma is -55.4% (active).
Take `Clc1ccc2c(NC3CCC(NC4CCCCC4)CC3)ccnc2c1` (stereo unspecified): the growth in the test on NCI-H23 lung is 68.1%; in the test with NCI-H226 lung it was 79.7%; with NCI-H322M lung, 109%; with HOP-62 NSCLC, 61.6%; in the test on NCI-H460 lung, 77.5%; in the test on HOP-92 NSCLC it was 51.5%. Moreover, the growth was 62.2% in the test on NCI-H522 lung; 65.6% in the test on A549/ATCC NSCLC; 59.8% in the test on 786-0 renal; -71.5% (active) in the test on COLO 205 colon; 80.9% in the test with DU-145 prostate; 0.509% (active) in the test with K-562 leukemia. Moreover, the growth is 34.6% in the test on MALME-3M melanoma; 45.4% in the test with MDA-MB-231 breast; 51.2% with RXF 393 renal; 84.7% in the test with SF-268 CNS; 60.1% in the test with SF-295 CNS; 0.613% (active) in the test on SF-539 CNS. In the test with UACC-257 melanoma, the growth was -51.5% (active).
As for `O=[N+]([O-])c1ccc(-c2cn(-c3ccccc3)c(-c3ccccc3)n2)cc1`, the growth was 78.7% in the test with NCI-H23 lung; 95.4% in the test on NCI-H226 lung; 40.5% with NCI-H322M lung; 62.4% in the test with HOP-62 NSCLC; 35.3% in the test on NCI-H460 lung; 81.2% with HOP-92 NSCLC. For the same compound, the growth was 44.6% in the test on NCI-H522 lung; 55.6% in the test on A549/ATCC NSCLC; 92.5% in the test with 786-0 renal; 101% in the test on COLO 205 colon; 109% in the test with DU-145 prostate; 62.5% in the test on K-562 leukemia. The growth was 141% with MALME-3M melanoma; 49.5% in the test with MDA-MB-231 breast; 65.3% in the test with RXF 393 renal; 91.4% in the test on SF-268 CNS; -21.1% (active) with SF-295 CNS; 116% in the test with SF-539 CNS. The growth in the test on UACC-257 melanoma is -2.3% (active).
`N/C(=N\C(N)=N\c1nc2ccccc2s1)c1ccncc1`: the growth in the test with NCI-H23 lung was 77.7%; in the test with NCI-H226 lung it was 76.1%; in the test with NCI-H322M lung, 96%; in the test with HOP-62 NSCLC, 60.7%; in the test with NCI-H460 lung it was 94%; in the test on HOP-92 NSCLC it was 65.2%. Also, the growth is 2.64% (active) in the test on NCI-H522 lung; 89.3% with A549/ATCC NSCLC; 73.9% in the test with 786-0 renal; 64.3% in the test on COLO 205 colon; 91.1% in the test with DU-145 prostate; 13.1% with K-562 leukemia. The growth with MALME-3M melanoma is 81.5%; with MDA-MB-231 breast, 55.7%; in the test on RXF 393 renal it was 65.7%; with SF-268 CNS, 7.14% (active); with SF-295 CNS, 74.1%; in the test with SF-539 CNS it was 68.2%. The growth in the test on UACC-257 melanoma was 95.3%; with M14 melanoma, 49.5%.
Regarding `COc1cc2c(cc1OCCCN1CCN(CCCn3c4ccccc4c4ccccc43)CC1)N=C[C@@H]1CCCN1C2=O`, the growth was -30.6% (active) with NCI-H23 lung; -80.4% (active) with NCI-H226 lung; -65.5% (active) in the test with NCI-H322M lung; -66% (active) in the test on HOP-62 NSCLC; -96.9% (active) with NCI-H460 lung; -80.5% (active) with HOP-92 NSCLC. For the same compound, the growth was -26.6% (active) in the test on NCI-H522 lung; -37.5% (active) with A549/ATCC NSCLC; -70.3% (active) in the test on 786-0 renal; -98.8% (active) in the test with COLO 205 colon; -85.9% (active) in the test on DU-145 prostate; -50.1% (active) with K-562 leukemia. In addition, the growth is -82.5% (active) in the test on MALME-3M melanoma; -69.3% (active) in the test on MDA-MB-231 breast; -78.3% (active) in the test on RXF 393 renal; -87.8% (active) in the test with SF-268 CNS; -92.3% (active) with SF-295 CNS; -91.3% (active) in the test with SF-539 CNS. In addition, the growth in the test on UACC-257 melanoma is -70.3% (active).
